Assay results: ChEMBL document CHEMBL1961873, “Compounds: GSK PKIS; Assays: Nanosyn kinase panel” (2012)

Tests used:
[1] = biological target: Ribosomal protein S6 kinase alpha-6 (Homo sapiens) (UniProt Q9UK32); settings: at 1 µM;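 further: each value is a mean inhibition of RSK4 from a GSK PKIS panel screen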
[2] = biological target: T1, Serine/threonine-protein kinase Sgk1 (Homo sapiens) (UniProt O00141); settings: at 0.1 µM
T1 sequence (whole entry): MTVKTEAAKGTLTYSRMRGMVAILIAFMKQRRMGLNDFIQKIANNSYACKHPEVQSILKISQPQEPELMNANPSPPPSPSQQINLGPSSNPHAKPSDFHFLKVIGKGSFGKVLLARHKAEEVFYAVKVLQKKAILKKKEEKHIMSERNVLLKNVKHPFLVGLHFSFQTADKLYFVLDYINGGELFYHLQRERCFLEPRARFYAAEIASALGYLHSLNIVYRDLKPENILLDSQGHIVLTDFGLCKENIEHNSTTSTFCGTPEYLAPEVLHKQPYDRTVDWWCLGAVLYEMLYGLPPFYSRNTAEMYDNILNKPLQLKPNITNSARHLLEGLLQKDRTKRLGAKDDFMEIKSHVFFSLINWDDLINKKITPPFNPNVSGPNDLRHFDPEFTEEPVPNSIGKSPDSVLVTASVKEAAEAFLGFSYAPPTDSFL

[3] = biological target: T1, Serine/threonine-protein kinase Sgk1 (Homo sapiens); settings: at 1 µM
[4] = biological target: T2, Serine/threonine-protein kinase Sgk2 (Homo sapiens) (UniProt Q9HBY8); settings: at 0.1 µM
T2 sequence (whole entry): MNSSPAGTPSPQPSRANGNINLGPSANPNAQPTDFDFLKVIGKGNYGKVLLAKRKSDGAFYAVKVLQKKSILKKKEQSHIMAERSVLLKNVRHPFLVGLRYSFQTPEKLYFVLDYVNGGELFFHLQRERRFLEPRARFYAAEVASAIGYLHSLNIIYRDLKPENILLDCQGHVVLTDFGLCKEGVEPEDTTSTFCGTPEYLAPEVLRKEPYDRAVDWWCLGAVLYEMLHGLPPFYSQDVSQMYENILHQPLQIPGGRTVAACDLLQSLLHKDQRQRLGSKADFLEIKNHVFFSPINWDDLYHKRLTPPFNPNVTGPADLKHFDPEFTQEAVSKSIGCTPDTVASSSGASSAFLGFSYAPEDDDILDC

[5] = biological target: T2, Serine/threonine-protein kinase Sgk2 (Homo sapiens); settings: at 1 µM
[6] = biological target: T3, Serine/threonine-protein kinase Sgk3 (Homo sapiens) (UniProt Q96BR1); settings: at 0.1 µM
T3 sequence (whole entry): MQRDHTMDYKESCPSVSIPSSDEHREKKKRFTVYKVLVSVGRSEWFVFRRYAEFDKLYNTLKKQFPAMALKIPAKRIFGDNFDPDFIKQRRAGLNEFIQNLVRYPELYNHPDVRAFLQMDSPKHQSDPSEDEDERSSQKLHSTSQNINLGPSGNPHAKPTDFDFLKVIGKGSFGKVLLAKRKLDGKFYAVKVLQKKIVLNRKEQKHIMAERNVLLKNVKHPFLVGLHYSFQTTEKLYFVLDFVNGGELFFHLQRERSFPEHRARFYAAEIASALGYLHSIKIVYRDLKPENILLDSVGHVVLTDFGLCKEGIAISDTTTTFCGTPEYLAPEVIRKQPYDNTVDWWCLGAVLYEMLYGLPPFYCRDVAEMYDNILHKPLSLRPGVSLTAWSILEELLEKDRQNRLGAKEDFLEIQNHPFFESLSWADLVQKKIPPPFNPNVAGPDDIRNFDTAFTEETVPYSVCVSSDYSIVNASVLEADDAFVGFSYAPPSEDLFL

[7] = biological target: T3, Serine/threonine-protein kinase Sgk3 (Homo sapiens); settings: at 1 µM
[8] = biological target: 5'-AMP-activated protein kinase catalytic subunit alpha-1 (Homo sapiens) (UniProt Q13131); settings: at 0.1 µM
Sequence of 5'-AMP-activated protein kinase catalytic subunit alpha-1 (Homo sapiens) (Q13131 whole entry, looked up): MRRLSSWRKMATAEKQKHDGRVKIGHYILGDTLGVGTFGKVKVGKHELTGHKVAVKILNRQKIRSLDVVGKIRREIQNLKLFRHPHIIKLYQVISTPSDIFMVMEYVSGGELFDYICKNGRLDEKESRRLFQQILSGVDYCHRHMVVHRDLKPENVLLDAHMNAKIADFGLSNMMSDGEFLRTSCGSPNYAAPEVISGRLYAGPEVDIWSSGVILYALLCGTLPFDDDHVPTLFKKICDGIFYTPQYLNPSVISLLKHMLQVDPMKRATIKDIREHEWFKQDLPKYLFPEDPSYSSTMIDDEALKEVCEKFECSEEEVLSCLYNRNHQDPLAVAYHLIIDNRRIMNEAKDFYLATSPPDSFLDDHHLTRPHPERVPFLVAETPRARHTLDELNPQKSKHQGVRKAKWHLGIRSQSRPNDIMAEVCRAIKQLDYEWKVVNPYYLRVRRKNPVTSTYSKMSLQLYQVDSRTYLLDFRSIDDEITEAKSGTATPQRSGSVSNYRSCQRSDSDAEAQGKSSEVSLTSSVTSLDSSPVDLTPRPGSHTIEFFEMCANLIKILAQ

[9] = biological target: 5'-AMP-activated protein kinase catalytic subunit alpha-1 (Homo sapiens) (UniProt Q13131); settings: at 1 µM
[10] = biological target: 5'-AMP-activated protein kinase catalytic subunit alpha-2 (Homo sapiens) (UniProt P54646); settings: at 0.1 µM
Sequence of 5'-AMP-activated protein kinase catalytic subunit alpha-2 (Homo sapiens) (P54646 whole entry, looked up): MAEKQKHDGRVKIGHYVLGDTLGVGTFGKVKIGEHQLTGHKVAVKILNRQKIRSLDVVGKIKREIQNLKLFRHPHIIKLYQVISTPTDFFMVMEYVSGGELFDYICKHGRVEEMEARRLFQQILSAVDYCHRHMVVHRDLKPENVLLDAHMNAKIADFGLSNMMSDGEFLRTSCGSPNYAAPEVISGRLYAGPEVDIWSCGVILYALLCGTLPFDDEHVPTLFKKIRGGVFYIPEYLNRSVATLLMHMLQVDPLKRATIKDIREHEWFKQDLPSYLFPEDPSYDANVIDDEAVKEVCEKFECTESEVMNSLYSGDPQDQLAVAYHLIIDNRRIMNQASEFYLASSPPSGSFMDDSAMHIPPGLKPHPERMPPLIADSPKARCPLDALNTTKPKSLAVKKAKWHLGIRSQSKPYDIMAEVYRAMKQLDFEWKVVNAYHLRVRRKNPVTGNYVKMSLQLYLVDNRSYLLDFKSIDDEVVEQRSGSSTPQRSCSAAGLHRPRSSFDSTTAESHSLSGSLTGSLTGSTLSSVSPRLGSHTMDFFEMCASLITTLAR

[11] = biological target: 5'-AMP-activated protein kinase catalytic subunit alpha-2 (Homo sapiens) (UniProt P54646); settings: at 1 µM
[12] = biological target: T4, NUAK family SNF1-like kinase 1 (Homo sapiens) (UniProt O60285); settings: at 0.1 µM
T4 sequence (whole entry): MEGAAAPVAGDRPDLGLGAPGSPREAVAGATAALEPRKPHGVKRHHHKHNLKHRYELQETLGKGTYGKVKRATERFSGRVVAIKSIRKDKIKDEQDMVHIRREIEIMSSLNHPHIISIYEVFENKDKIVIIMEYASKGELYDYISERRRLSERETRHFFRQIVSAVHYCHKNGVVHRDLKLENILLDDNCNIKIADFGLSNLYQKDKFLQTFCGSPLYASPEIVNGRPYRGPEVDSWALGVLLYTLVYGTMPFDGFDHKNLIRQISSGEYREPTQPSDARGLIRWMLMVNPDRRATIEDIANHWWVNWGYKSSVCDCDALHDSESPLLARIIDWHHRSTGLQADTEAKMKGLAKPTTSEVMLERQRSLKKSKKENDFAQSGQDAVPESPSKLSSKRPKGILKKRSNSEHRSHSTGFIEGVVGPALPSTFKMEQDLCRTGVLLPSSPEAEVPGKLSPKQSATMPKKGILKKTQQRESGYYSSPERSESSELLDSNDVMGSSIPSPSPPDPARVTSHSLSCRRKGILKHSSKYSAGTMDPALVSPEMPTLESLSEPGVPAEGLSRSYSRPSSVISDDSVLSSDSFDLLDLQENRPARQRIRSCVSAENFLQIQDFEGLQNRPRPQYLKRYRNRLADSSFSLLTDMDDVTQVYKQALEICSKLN

[13] = biological target: T4, NUAK family SNF1-like kinase 1 (Homo sapiens); settings: at 1 µM
[14] = biological target: T5, Serine/threonine-protein kinase BRSK1 (Homo sapiens) (UniProt Q8TDC3); settings: at 0.1 µM
T5 sequence (whole entry): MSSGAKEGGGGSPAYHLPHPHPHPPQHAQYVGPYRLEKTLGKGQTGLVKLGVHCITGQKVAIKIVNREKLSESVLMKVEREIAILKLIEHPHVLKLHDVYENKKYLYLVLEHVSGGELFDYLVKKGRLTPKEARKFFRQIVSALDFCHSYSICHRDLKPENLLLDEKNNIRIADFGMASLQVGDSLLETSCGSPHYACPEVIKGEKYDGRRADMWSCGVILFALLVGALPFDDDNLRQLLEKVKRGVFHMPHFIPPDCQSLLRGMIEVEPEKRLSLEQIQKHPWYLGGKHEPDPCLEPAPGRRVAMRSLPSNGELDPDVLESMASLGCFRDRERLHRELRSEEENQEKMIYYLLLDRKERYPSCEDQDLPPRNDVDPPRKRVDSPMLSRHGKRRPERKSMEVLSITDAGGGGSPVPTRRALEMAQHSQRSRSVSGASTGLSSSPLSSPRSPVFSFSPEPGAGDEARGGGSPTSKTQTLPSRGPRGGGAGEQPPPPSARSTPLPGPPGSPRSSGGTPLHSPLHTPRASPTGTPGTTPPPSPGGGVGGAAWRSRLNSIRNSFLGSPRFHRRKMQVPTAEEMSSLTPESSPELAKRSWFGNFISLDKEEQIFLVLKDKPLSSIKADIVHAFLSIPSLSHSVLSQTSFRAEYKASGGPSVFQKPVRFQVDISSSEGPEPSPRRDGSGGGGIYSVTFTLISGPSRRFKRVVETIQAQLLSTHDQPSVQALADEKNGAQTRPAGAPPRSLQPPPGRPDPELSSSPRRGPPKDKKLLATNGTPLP

[15] = biological target: T5, Serine/threonine-protein kinase BRSK1 (Homo sapiens); settings: at 1 µM
[16] = biological target: T6, Serine/threonine-protein kinase BRSK2 (Homo sapiens) (UniProt Q8IWQ3); settings: at 0.1 µM
T6 sequence (whole entry): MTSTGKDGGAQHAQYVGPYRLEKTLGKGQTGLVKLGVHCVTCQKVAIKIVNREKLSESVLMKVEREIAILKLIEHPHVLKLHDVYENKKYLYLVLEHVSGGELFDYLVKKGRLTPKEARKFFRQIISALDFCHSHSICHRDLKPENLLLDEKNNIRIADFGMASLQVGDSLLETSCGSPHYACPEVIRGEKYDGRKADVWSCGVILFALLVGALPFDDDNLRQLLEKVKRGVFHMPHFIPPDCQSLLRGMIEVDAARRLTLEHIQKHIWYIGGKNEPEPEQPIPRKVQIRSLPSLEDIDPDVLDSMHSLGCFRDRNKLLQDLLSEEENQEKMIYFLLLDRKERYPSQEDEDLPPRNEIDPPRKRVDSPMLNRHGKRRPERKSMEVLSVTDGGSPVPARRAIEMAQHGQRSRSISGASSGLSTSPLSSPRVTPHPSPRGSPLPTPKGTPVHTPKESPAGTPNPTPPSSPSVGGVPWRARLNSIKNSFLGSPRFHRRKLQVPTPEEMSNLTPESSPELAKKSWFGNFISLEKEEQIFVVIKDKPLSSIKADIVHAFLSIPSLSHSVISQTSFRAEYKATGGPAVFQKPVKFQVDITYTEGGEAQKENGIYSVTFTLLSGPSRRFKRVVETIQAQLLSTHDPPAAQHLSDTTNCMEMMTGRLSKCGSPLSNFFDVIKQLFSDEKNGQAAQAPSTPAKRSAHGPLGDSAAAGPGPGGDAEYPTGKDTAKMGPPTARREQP

[17] = biological target: T6, Serine/threonine-protein kinase BRSK2 (Homo sapiens); settings: at 1 µM
[18] = biological target: Calcium/calmodulin-dependent protein kinase type 1D (Homo sapiens) (UniProt Q8IU85); settings: at 0.1 µM
Sequence of Calcium/calmodulin-dependent protein kinase type 1D (Homo sapiens) (Q8IU85 whole entry, looked up): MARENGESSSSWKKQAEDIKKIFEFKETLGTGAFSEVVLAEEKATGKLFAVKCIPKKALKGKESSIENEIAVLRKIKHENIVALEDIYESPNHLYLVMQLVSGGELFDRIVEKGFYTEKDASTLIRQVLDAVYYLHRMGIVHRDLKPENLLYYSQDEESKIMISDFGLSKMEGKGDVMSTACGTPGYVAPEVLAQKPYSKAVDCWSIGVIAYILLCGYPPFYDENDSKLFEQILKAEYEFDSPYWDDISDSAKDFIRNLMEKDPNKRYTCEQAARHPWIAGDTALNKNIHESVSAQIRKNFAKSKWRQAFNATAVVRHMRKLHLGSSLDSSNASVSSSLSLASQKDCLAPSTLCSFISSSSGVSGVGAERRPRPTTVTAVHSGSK

[19] = biological target: Calcium/calmodulin-dependent protein kinase type 1D (Homo sapiens) (UniProt Q8IU85); settings: at 1 µM
[20] = biological target: Calcium/calmodulin-dependent protein kinase type II subunit alpha (Homo sapiens) (UniProt Q9UQM7); settings: at 0.1 µM;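 further: reported values are averages (mean inhibition of CAMK2A)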
Sequence of Calcium/calmodulin-dependent protein kinase type II subunit alpha (Homo sapiens) (Q9UQM7 whole entry): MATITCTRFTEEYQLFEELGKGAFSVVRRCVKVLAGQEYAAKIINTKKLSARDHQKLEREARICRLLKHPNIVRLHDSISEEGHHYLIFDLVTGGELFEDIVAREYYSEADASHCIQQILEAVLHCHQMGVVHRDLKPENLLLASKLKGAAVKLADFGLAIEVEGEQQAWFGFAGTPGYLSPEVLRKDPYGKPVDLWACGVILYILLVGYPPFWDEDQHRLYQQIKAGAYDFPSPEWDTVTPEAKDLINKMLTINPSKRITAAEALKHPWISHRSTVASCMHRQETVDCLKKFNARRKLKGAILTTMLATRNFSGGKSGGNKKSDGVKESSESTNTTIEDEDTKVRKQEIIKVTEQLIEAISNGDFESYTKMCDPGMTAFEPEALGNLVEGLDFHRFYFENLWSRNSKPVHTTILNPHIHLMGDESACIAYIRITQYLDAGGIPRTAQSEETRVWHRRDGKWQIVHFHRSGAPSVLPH

Sequence of Ribosomal protein S6 kinase alpha-6 (Homo sapiens) (Q9UK32 whole entry): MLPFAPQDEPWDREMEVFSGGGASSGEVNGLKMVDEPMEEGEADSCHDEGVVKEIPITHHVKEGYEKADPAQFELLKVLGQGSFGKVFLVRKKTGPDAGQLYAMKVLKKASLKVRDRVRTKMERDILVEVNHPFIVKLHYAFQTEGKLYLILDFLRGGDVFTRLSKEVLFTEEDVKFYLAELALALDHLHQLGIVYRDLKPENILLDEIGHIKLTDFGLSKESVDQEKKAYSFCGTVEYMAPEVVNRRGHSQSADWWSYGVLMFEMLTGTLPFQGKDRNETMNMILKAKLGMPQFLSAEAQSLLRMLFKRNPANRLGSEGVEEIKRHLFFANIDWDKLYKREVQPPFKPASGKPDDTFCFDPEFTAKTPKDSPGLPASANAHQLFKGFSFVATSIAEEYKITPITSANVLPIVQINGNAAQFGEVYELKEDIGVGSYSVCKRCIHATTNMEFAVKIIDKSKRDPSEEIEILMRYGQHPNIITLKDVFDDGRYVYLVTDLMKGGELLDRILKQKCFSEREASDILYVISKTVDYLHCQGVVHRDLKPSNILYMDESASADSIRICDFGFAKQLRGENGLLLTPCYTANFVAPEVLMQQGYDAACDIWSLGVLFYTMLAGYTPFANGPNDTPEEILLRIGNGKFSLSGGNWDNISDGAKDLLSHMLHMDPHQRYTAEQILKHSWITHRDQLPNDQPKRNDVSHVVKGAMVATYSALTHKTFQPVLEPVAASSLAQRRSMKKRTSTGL

Compound	inhibition [1]	inhibition [2]	inhibition [3]	inhibition [4]	inhibition [5]	inhibition [6]	inhibition [7]	inhibition [8]	inhibition [9]	inhibition [10]	inhibition [11]	inhibition [12]	inhibition [13]	inhibition [14]	inhibition [15]	inhibition [16]	inhibition [17]	inhibition [18]	inhibition [19]	inhibition [20]
Cc1nc(-c2ccccc2)n2nc(NCCCN3CCOCC3)ncc12	12.8%	2.86%	2.79%	2.32%	0.65%	0.22%	1.99%	2.89%	6.04%	3.08%	4.91%	0.66%	20.3%	1.1%	-0.76%	1.22%	2.49%	1.67%	2.49%	2.42%
Cc1ccc2c(c1)/C(=N/Nc1ccc(S(N)(=O)=O)cc1)C(=O)N2	2.46%	0.97%	1.07%	1.13%	0.76%	-0.94%	-1.14%	1.77%	6.53%	0.59%	12.3%	21.7%	62.2%	2.87%	9.92%	3.09%	12.8%	2.35%	2.43%	2.02%
COc1cccc(-n2nc(C)c3c(N/N=C(\C)c4ccncc4)ncnc32)c1	0.03%	-0.15%	0.8%	1.28%	5.85%	0.38%	0.52%	-0.66%	0.55%	2.15%	1.4%	3.11%	2.97%	0.77%	-2.02%	-0.07%	0.93%	-0.6%	2.19%	-1.72%
CCn1c(-c2nonc2N)nc2c(C#CC(C)(C)O)nc(OCCNC)cc21	2.45%	1.88%	2.66%	2.29%	4.48%	2.71%	13.9%	2.74%	8.37%	4.37%	3.94%	1.05%	3.39%	1.73%	0.16%	1.24%	4.81%	1.21%	2.06%	3.99%
CN(C)C(=O)O[C@@H]1CN[C@@H](C#Cc2cc3ncnc(Nc4ccc(OCc5cccc(F)c5)c(Cl)c4)c3s2)C1	1.1%	0.97%	0.35%	-1.98%	1.45%	-0.94%	-0.47%	1.21%	-0.92%	-1.56%	3.03%	-0.32%	0.15%	1.77%	1.18%	1.4%	1.44%	1.61%	1.9%	1.78%
NS(=O)(=O)c1cccc(-c2cc3ccncc3cc2OCc2ccccc2)c1	3.01%	3.46%	3.63%	5.08%	6.91%	9.81%	1.63%	4.1%	5.8%	-0.75%	7.06%	8.52%	11.3%	3.31%	3.45%	2.26%	3.2%	0.47%	0.96%	4.23%
